# Screens (PubChem)
# Rows were chosen to be rich in hits. Some 1.8% of all compounds tested hit in one or more screens of this group.
# CIT2-GFP yeast – modulators of CIT2-GFP expression in yeast, primary screen, S. cerevisiae, GFP fusion, multiplex flow cytometry, MLPCN library; AID 2029, 2009; S. cerevisiae CIT2-GFP strain, 3 h; 100 means same as DMSO wells; 320,000 tested, 0.065% active; GFP response vs DMSO, % at 10 µM;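 active means GFP response relative to DMSO above a set limit, near the screen mean plus 3 SD, cut at about 150% in these data; inconclusive means Fewer than 70 cells measured for a yeast strain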;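 further: ratio of well median GFP fluorescence to mean of DMSO wells on the plate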
# RPL19A-GFP yeast – RPL19A-GFP expression modulators in yeast, primary screen, cell-based, S. cerevisiae, multiplex flow cytometry, MLPCN; 330,000 tested, 0.3% active; S. cerevisiae RPL19A-GFP strain, 3 h; active compounds read low; AID 2025, 2009; percent response vs DMSO, % at 10 µM;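 active means percent response vs DMSO below 50%; inconclusive means fewer than 70 events counted for the yeast strain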;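 further: median channel GFP fluorescence of the barcoded RPL19A-GFP strain; lower means less RPL19A-GFP as with rapamycin TOR inhibition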
# MEP2 TOR yeast – modulators of MEP2-GFP levels in yeast, primary screen, S. cerevisiae, multiplex flow cytometry, MLPCN library | S. cerevisiae MEP2-GFP strain, 3 h; 100% = DMSO control level | GFP response vs DMSO, % at 10 µM | 330,000 tested, 0.51% active;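 active means GFP response versus DMSO above a set limit, roughly screen mean plus 3 SD, cut at about 180% in these data; inconclusive means fewer than 70 cells counted for a yeast strain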;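 further: median GFP fluorescence of the barcode-gated MEP2-GFP cells per well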
# LAP4 TOR yeast – modulators of LAP4-GFP expression in yeast, primary screen, S. cerevisiae, multiplex flow cytometry, MLPCN library; 3 h; median GFP as percent of DMSO wells; GFP response vs DMSO, % at 10 µM; 320,000 tested, 0.34% active; AID 2023, 2009;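 active means GFP response vs DMSO above a set limit, about the screen mean plus 3 SD, cut at about 150% in these data; inconclusive means under 70 cell events counted for the yeast strain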
# Myeloid diff MLP – induction of myeloid progenitor differentiation, primary screen, cell-based, flow cytometry, MLPCN library | ER-HoxA9 myeloid progenitors, lysozyme-GFP differentiation | 360,000 tested, 1% active | calls only at 10 µM;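 active means normalized GFP-positive differentiation at or above the plate's own cutoff, the solvent-only control mean plus 3 SD; inconclusive means no clear call, values can overlap the other calls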;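 further: cells exposed to compound for four days before flow analysis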
# AGP1 TOR yeast – modulators of AGP1-GFP expression in yeast TOR pathway, primary screen, cell-based, multiplex flow cytometry, S. cerevisiae, MLPCN library. 3 h; GFP as percent of DMSO wells. GFP response vs DMSO, % at 10 µM. 320,000 tested, 0.02% active. AID 2066, 2009;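 active means GFP response relative to DMSO above a set limit, near screen average plus 3 SD, cut at about 150% in these data; inconclusive means fewer than 70 cells counted for the yeast strain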;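 further: median GFP channel fluorescence of the gated AGP1 strain per well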
# Numbers stand for hits; - = inactive; ? = inconclusive; . = no result shown; + = active, no number; [ ] = another dose, or the depositor's remark.
SMILES,CIT2-GFP yeast,RPL19A-GFP yeast,MEP2 TOR yeast,LAP4 TOR yeast,Myeloid diff MLP,AGP1 TOR yeast
Cc1cc(C(=O)C(C)OC(=O)c2ccc(NC(=O)CC#N)cc2)c(C)n1-c1ccccc1 (configuration not stated),-,-,-,-,+,-
COC(=O)C(NC(=O)c1ccccc1C)(Nc1ncc(S(=O)(=O)c2ccc([N+](=O)[O-])cc2)s1)C(F)(F)F (configuration not stated),-,-,-,-,-,-
C=CCOc1ccc(C2OC34CCCCC3C(C#N)(C#N)C2(C#N)C(=N)O4)cc1 (configuration not stated),?,35.1[may fluoresce violet],567.6[may fluoresce violet],-,-,.
COc1cc(/C=N/N=C2/NC(=O)C(Cc3ccccc3)S2)ccc1O (configuration not stated),-,-,-,-,-,-
O=C(Nc1ccc(Cn2nnc3ccccc32)cc1)c1ccco1,?,14.4[may fluoresce violet],293.8[may fluoresce violet],-,-,?
O=C(NCc1ccco1)c1c[nH]c2ccc(S(=O)(=O)N3CCOCC3)cc2c1=O,.,.,.,.,-,.
O=C(NC1CCN(Cc2ccccc2)CC1)C1CCN(c2nnc(-n3cccc3)s2)CC1,-,-,-,-,?,-
Cc1ccc(Oc2cc([N+](=O)[O-])cc3c2C(=O)Nc2ccccc2O3)cc1,-,-,-,-,+,-
COc1ccc(/C=C/C(=O)O)cc1COc1cccc(C)c1,-,-,-,-,-,-
COCCn1c(CN2CCN(c3cccc(Cl)c3)CC2)nc2c1c(=O)n(C)c(=O)n2C,-,-,-,-,-,-
CCC(C)(C(=O)NC1CCCC1)N(Cc1ccco1)C(=O)c1ccc2c(c1)OCO2 (configuration not stated),-,-,-,-,+,-
Cc1cc(NC(=O)CSc2nc(CCC3CCCC3)nc3ccccc23)no1,-,-,-,-,+,-
CCCCOn1c(C)c(C(C)=O)c2c3no[n+]([O-])c3ccc21,-,-,-,-,-,-
CCN(CC)S(=O)(=O)c1ccc(Cl)c(C(=O)OC)c1,-,-,-,-,+,-
CC1=NN(c2ccccc2)C(=O)/C1=C/C=C/C=C/N(C)C,?,39[may fluoresce violet],316[may fluoresce violet],-,-,?
CC1(C)CC(=O)C(C2c3ccccc3Oc3ccccc32)C(=O)C1,-,-,-,-,-,-
Cc1c(CN2CCN(c3cccc(C(F)(F)F)c3)CC2)c(=O)n(-c2ccccc2)n1C,-,-,-,-,-,-
Cc1nc(C(F)(F)F)nc(Nc2ccc(Br)cc2)c1C#N,-,-,-,-,-,-
CC(=O)OCC1OC(n2cc(F)c(=O)[nH]c2=O)C(OC(C)=O)C1OC(C)=O (configuration not stated),-,-,-,-,?,-
Cc1ccc(N2C3=C(C(=O)CC(C)(C)C3)C(c3cn(C)nc3C)C3=C2CC(C)(C)CC3=O)cc1,153,-,180,-,+,-
CC(C)=CC(=O)Nc1nc2ccc([N+](=O)[O-])cc2s1,.,.,.,.,+,.
CCc1cc(C(=O)O)c(NC(=O)C(c2ccccc2)c2ccccc2)s1,?,-,218[may fluoresce violet],-,-,.
COc1ccc(C(C(=O)NC(C)(C)C)N(C(=O)CCC(=O)Nc2cc(C)on2)c2ccc(C)c(C)c2)cc1 (configuration not stated),?,-,319[may fluoresce violet],-,-,?
CCCN1CCN(C(=S)Nc2ccc([N+](=O)[O-])cc2)CC1,-,-,-,-,+,-
Cc1ccc(S(=O)(=O)NNC(=O)c2cc([N+](=O)[O-])c(C)c([N+](=O)[O-])c2)cc1,-,-,-,-,-,-
COc1cccc(/C=N/NC(=O)c2c(-c3ccccc3)noc2C)c1O,-,-,-,-,+,-
Cc1c(C2C(C#N)=C(N)OC3=C2C(=O)CCC3)cnn1C (configuration not stated),-,-,-,-,-,-
O=C(Nc1cccc2ccccc12)c1ccc([N+](=O)[O-])s1,-,-,-,-,-,-
O=C1C(CSCc2ccccc2)NC(=S)N1c1ccccc1 (configuration not stated),-,-,-,152,-,-
Cc1cccc(OCc2nnc(SCc3nc4ccccc4c(=O)[nH]3)o2)c1,-,-,-,-,-,-
